TDP1 cell CPT – qHTS for Inhibitors of human tyrosyl-DNA phosphodiesterase 1 (TDP1): qHTS in cells in presence of CPT. Potency, µM (top dose mostly 46.2 µM), most hits filed as inhibitors. AID 686979, 2013. chicken DT40 Tdp1-/-;hTDP1 cells + 20 nM CPT, ATP luminescence, 48 h. actives 12% (n = 420,000); also: nearly all actives have a fitted effect of over 55% in size
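Chicken DT40 Tdp1-/- cells stably complemented with human TDP1 were seeded at 400 cells/well in medium containing 20 nM camptothecin, exposed to pin-transferred compounds, and grown at 37 °C for at least 48 hr. Viability was read as ATP luminescence.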
DT40 TDP1 no CPT – qHTS for Inhibitors of human tyrosyl-DNA phosphodiesterase 1 (TDP1): qHTS in cells in absence of CPT | DT40 Tdp1-/- hTDP1 cells, no CPT, ATP luminescence, 48 h | Potency, µM (top dose mostly 46.2 µM), usual class: inhibitors | actives 15% (n = 420,000); also: nearly all actives have a fitted effect of over 55% in size
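Luminescent ATP content (CellTiter-Glo) served as the growth readout. Knockout chicken DT40 cells expressing human TDP1 were exposed to compounds without camptothecin for a minimum 48 hr at 37 °C.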
ALOX12 inh – Primary qHTS assay for inhibitors of human arachidonate 12S-lipoxygenase (ALOX12): Round 2 | Polyunsaturated fatty acid lipoxygenase ALOX12 (Homo sapiens), P18054 | purified 12hLO, xylenol orange hydroperoxide absorbance | Potency, µM (highest dose often 108 µM), actives largely listed as inhibitors | actives 1.1% (n = 580,000) | AID 1671190, 2021
Target sequence (P18054 whole entry, looked up): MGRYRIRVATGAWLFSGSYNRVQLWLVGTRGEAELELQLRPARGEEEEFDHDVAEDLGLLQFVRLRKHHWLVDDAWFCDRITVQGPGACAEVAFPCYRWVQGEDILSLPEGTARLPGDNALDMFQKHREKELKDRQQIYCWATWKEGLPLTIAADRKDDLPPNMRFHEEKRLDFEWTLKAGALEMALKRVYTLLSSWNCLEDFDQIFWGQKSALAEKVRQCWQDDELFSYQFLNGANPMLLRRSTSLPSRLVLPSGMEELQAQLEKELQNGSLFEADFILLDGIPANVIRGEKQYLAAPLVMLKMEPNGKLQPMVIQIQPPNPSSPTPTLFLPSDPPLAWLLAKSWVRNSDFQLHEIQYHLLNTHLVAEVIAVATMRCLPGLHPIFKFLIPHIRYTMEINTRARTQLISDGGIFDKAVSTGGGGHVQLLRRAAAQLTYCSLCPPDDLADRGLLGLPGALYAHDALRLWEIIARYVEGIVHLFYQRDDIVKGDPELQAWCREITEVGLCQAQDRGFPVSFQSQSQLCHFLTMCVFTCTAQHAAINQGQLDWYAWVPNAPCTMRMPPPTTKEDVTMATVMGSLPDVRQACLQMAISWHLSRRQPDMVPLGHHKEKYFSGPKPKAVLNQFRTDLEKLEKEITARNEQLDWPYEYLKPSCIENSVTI
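Purified human 12hLO at 150 nM in 25 mM Hepes, 0.01% Triton X-100, pH 7.0, preincubated 15 min at room temperature with compound. Reaction started with 40 uM arachidonic acid, 30 min at room temperature. Hydroperoxide measured by Fe-xylenol orange, 573/405 nm absorbance ratio.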
IL-1B inflam inh – qHTS for Inhibitors of Inflammasome Signaling: IL-1-beta AlphaLISA Primary Screen. THP-1 LPS/ATP IL-1B secretion, AlphaLISA, 16 h; hits give low values. activity change, % at 57.5 µM. actives 4.7% (n = 360,000). AID 743279, 2014; in the data active = activity change below about -50%; inconclusive = mostly about -30% to -49%
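Secreted IL-1B measured by AlphaLISA bead assay after 16 h compound exposure of THP-1 cells; compounds (final up to 57.5 uM) added 1 h before LPS (250 ng/mL) and ATP (1.25 mM) stimulation; lower signal means less secretion.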
HT1080-NT tox – qHTS for induction of synthetic lethality in tumor cells producing 2HG: qHTS for the HT-1080-NT fibrosarcoma cell line; AID 686970, 2013; Potency, µM (top dose mostly 46.1 µM), actives largely listed as cytotoxic; actives 1.6% (n = 360,000); HT-1080-NT fibrosarcoma viability, CellTiter-Glo ATP luminescence, 48 h;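 also: NT is the 2HG producing partner of a matched IDH1 knockdown line; nearly all actives have a fitted effect of over 55% in size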
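Luminescent CellTiter-Glo readout after 48 hours of compound exposure at 37 degrees C defined viability of HT-1080-NT cells. Activity was normalized to DMSO wells and cell-free media wells; concentration-response curves were fitted and assigned curve classes.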
HT1080 IDH1KD tx – qHTS for induction of synthetic lethality in tumor cells producing 2HG: qHTS for the HT-1080-IDH1KD cell line. HT-1080 IDH1 knockdown viability, ATP luminescence, 48 h. Potency, µM (titrated, usually from 46.1 µM), usual class: cytotoxic. actives 2% (n = 360,000). AID 686971, 2013
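IDH1KD HT-1080 cells, 750/well, RPMI + 5% FBS; compound pinned after 2 h settling; 48 h, 37 °C; CellTiter-Glo luminescence; % activity normalised to DMSO and no-cell wells; curves fitted, classed by r2 and efficacy.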
Hits are given with their value; n = inactive; u = inconclusive; x = not tested or not shown; [ ] = dose if it differs, or a comment. Only a selection was taken, and hits are over-represented in it overall. Unless noted, calls follow the shape of the dose curve; as a rule, active = well fitted curve in the direction sought with a large enough effect; inconclusive = small, poorly fitted or top-dose-only effect, or another doubt; inactive = no such curve, though single readings can be large; an effect the other way counts as inactive or inconclusive.

SMILES	TDP1 cell CPT	DT40 TDP1 no CPT	ALOX12 inh	IL-1B inflam inh	HT1080-NT tox	HT1080 IDH1KD tx
O=C(NCc1ccccc1)C(c1ccc(-c2ccccc2)cc1)n1c(=O)c(-c2ccco2)nc2ccccc21 (stereo unspecified)	u	u	14.1µM	n	u	u
COc1ccccc1NC(=O)C1=C(C)Nc2nc(SCc3cccc(F)c3)nn2C1c1ccc(C(=O)O)cc1 (stereo unspecified)	n	n	n	x	x	x
COc1ccccc1C1C2=C(N=c3s/c(=C/c4cccc(OCC(=O)O)c4)c(=O)n31)c1ccccc1CC2 (stereo unspecified)	n	n	u	n	u	u
Cc1ccn2c(Cc3ccccc3)c(-c3ccccc3)nc2c1	18.4µM	18.4µM	u	n	n	n
CCCCN(CC)C(=O)c1cccc2c(C)c(C)[nH]c12	x	x	n	x	x	x
CCSc1nc2sc3c(c2c(=O)n1-c1ccccc1)CCN(C(C)C)C3	10µM	21µM	u	n	n	n
Cc1cc(C)c2nc(N3CCC(C(=O)N4CCN(c5ncccn5)CC4)CC3)sc2c1	16µM	u	n	-78	n	n[9.24 µM]
NC(=O)CN1CCN(c2nc3ccccc3nc2NS(=O)(=O)c2cccc(Cl)c2)CC1	x	x	n	x	x	x
Cc1cccc(CNC(=O)CSc2nc3nc[nH]c3c(=O)[nH]2)c1	x	x	n	x	x	x
Cc1nc2c(=O)oc3ccccc3c2nc1C	x	x	n	x	x	x
CCN(CC)S(=O)(=O)c1ccc2nc(N)sc2c1	x	x	n	x	x	x
CCN1CC2(CCC1=O)CCN(C(=O)[C@@](C)(N)Cc1ccccc1)CC2	x	x	n	x	x	x
CCCCN(CC)CCCNC(=O)CS(=O)(=O)Cc1nc(-c2ccc(C)cc2)oc1C	u	21µM	n	x	x	x
Cc1ccc(Cn2c(C(=O)NCCCN3CCOCC3)cc3sccc32)cc1	n	u	x	n	15.8µM	u
CCSc1nc(-c2ccc(OC)cc2)cc(-c2ccccc2)c1C#N	u	23.1µM	n	n	n	n
O=C1C=C(N(CCO)Cc2ccccc2)c2ccccc2C1=O	18µM	21µM	x	-98	8.2µM	15µM
COc1ccc(N2Cc3c(NCCc4ccc(Cl)cc4)ncnc3N(C)CC2=O)cc1	x	x	n	x	x	x
O=C(Nc1ccccc1-c1nc(Cc2ccccc2)no1)c1ccncc1	x	x	n	x	x	x
C=CCn1c(SCC(=O)/C(C#N)=C(\C)N)nc2sc(CC)cc2c1=O	21µM	21µM	u	u	n	n
COCCCNC(=O)CCc1ncc(-c2ccc(F)cc2F)o1	x	x	n	x	x	x
Cc1ccc(NC(=O)CN(C)C2CCCCC2)cc1Br	u	18µM	n	n	n	n
Cc1ccc(N2CCN(C(=S)c3ccc(N(C)C)cc3)CC2)cc1	u	u	u	n	n	n
Cc1ccnc(NC(=O)c2sc3cc(Cl)ccc3c2Cl)c1	n	n	n	n	n	n
COc1ccc(N=C2C(=Nc3ccc(OC)cc3)N(c3ccc(OC)cc3)C(=S)N2c2ccccc2)cc1	20.6µM	18.4µM	n	n	u	n
Cc1ccccc1N1C(=O)c2ccccc2N2C(=O)c3ccccc3C12 (stereo unspecified)	8.2µM	16.4µM	n	n	n	n
SMILES	TDP1 cell CPT	DT40 TDP1 no CPT	ALOX12 inh	IL-1B inflam inh	HT1080-NT tox	HT1080 IDH1KD tx
O=[N+]([O-])c1ccc2nc(CO)[nH]c2c1	u	0.501µM	x	x	x	x
CCCCn1nc2cc(C(=O)NCc3ccc(C(F)(F)F)cc3C(F)(F)F)ccc2c1OCC	u	u	n	n	n	n
CCSc1nnc(CNC(=O)c2ccccc2F)n1-c1ccccc1OC	n	n	n	n	n	n
CSc1ccc(CN(C)CC(=O)N(C)c2ccccc2C(=O)NCc2ccco2)cc1	x	x	n	x	x	x
Cc1nc(Sc2ccc(Br)cc2)c(C#N)c(C)c1[N+](=O)[O-]	21µM	9.2µM	n	-105	u	u
COc1ccc(CC(=O)N2CCc3cc(OC)c(OC)cc3C2COc2ccc3c(C)cc(=O)oc3c2)cc1OC (stereo unspecified)	n	n	n	x	x	x
CC(NC(=O)c1ccc2c(c1)CCN2S(=O)(=O)c1ccc(Cl)cc1)c1ccccc1 (stereo unspecified)	12µM	u	u	x	x	x
O=C(CN1CCN(c2ccc(O)cc2)CC1)NC(c1ccccc1)c1ccccc1	n	u	22µM	n	n	n
OC1(c2cccnc2)CCN(Cc2ccc3c(c2)CN(Cc2ccc(F)c(F)c2)CCO3)CC1	n[9.04 µM]	12µM	n	x	x	x
CC(O)CNC(=O)C(=O)Nc1sc2c(c1C#N)CC(C)(C)OC2 (stereo unspecified)	x	x	n	x	x	x
O=C(Nc1ccc(F)cc1)N1CCN(c2ncccn2)CC1	n	u	n	n	n	n
COc1ccc(-c2ccccc2[C@H]2[C@@H]3C=CC[C@@H](C)[C@@H]3C(=O)N2Cc2ccccc2)cc1	13µM	10µM	n	n	u	u
CCn1c(=O)c([N+](=O)[O-])c(NCCN(C)C)c2ccccc21	n	n	n	n	n	n
COc1cccc(C2C(C(=O)Nc3ccccc3OC)=C(C)Nc3nc4ccccc4n32)c1 (stereo unspecified)	u	15µM	n	x	x	x
Cc1ccc(NC(=O)COC(=O)c2ccc3c(c2)NC(=O)C2CCCN32)cc1 (stereo unspecified)	16µM	u	u	n	u	n

Bioassay records deposited in PubChem by National Center for Advancing Translational Sciences (NCATS).
